In the library only some 3.4% were active in any assay of this set; here they are far more common.
14-3-3 Bad inh: disrupts binding of bovine 14-3-3 zeta to phospho-Bad peptide; AID 781; P63103; 220,000 compounds, 0.71% hits; inhibition, % at 21.7 µM; TR-FRET 14-3-3zeta/Dy647-pBad peptide displacement, 1 h;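 active means inhibition above about 70%, limit read from the data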
p47phox inh: p47phox (human) inhibition. p47phox/p22phox peptide binding, fluorescence polarization, 2 h. inhibition, % at 24.7 µM. 220,000 compounds, 0.53% hits;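 active means inhibition above about 30%, limit read from the data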
m-calpain inh: blocks pig calpain II enzyme activity. purified calpain II, fluorogenic peptide substrate, 30 min. inhibition, % at 16 µM. 220,000 compounds, 0.37% hits;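 active means inhibition above about 50%, limit read from the data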
Bim-Mcl-1: human Bim-Mcl-1 interaction inhibition; AID 1009; inhibition, % at 10 µM; Q07820; Bead-based flow cytometry, Bim peptide-Mcl-1 binding; 190,000 compounds, 0.1% hits; in the data active means inhibition above about 40%
Target sequence (Q07820 whole entry, looked up): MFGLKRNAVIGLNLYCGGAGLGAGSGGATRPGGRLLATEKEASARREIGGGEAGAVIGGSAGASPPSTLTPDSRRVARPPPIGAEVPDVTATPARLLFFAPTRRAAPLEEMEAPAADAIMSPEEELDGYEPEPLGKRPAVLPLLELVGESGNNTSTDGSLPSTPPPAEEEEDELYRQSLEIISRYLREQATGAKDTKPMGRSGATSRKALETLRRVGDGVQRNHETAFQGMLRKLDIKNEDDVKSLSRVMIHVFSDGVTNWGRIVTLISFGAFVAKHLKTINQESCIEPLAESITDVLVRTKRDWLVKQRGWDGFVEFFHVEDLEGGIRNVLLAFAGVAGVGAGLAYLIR
Mcl1-Noxa inh: Mcl-1/Noxa interaction inhibition; inhibition, % at 21.7 µM; AID 1022; 220,000 compounds, 1.5% hits; TR-FRET Mcl-1/Noxa peptide binding, 2 h;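 active means compounds that cut the protein-peptide binding signal by more than 50% relative to plate controls in a single-dose test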;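 further: His-tagged Mcl-1 with rhodamine Noxa BH3 peptide and terbium anti-His antibody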
Mcl1 Bid PPI: Mcl-1/Bid interaction inhibition | Q07820 | inhibition, % at 21.7 µM | 220,000 compounds, 0.97% hits | TR-FRET Mcl-1/Bid-Dy647 peptide binding, 1536-well | AID 1021;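 active means compounds that cut the binding signal by more than half at the single screening dose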;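 further: His-tagged Mcl-1 with europium anti-His antibody binding Bid BH3 peptide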
Large screens that a line does not name were inactive.

C=CC#CC[N+]1(CC#Cc2ccccc2)CCOCC1	p47phox inh 61
CC(=O)c1c(C)[nH]c(C(=O)OCc2cccc(Cl)c2)c1C	m-calpain inh 53.8
COC(=O)C1=C(C)C(c2ccc(OC)cc2OC)NC(=O)N1 (stereo unspecified)	Mcl1 Bid PPI 64.5
Cc1ccc(/C=C2\C(=O)Nc3ccccc32)o1	Mcl1-Noxa inh 62
COc1ccccc1CNC(=O)Cc1ccc(Br)cc1	none
CCOc1c(Cl)cc(CNc2ccc(N3CCCC3)cc2)cc1OC	Mcl1-Noxa inh 88.4
Cn1c(=O)c2c(nc(NC3CCCCC3)n2CC(O)COc2ccccc2)n(C)c1=O (stereo unspecified)	none
COc1cccc(C2=CC(c3ccc(OC)c(OC)c3)NC(=S)N2)c1 (stereo unspecified)	m-calpain inh 59 (no result: Bim-Mcl-1)
COc1ccc(CNC(=O)c2ccc(-c3ccccc3)cc2)cc1	none
O=C(CNc1cccc2ccccc12)N/N=C/C=C/c1ccco1	none
COc1ccc(C(=O)c2ccccc2)c2c(O)ccc(C(=O)c3ccccc3)c12	none
c1ccc(-c2cnnc(SCc3cn4cccnc4n3)n2)cc1	14-3-3 Bad inh 78
C/C=C\C=C/C(=O)Nc1cccc(C2=NOC3(C2)C[C@H](C(N)=O)N(C(=O)c2ccc(OC)cc2)C3)c1 (stereo partly specified)	Mcl1-Noxa inh 63 (no result: Bim-Mcl-1)
O=C1CCCC2=C1C(c1ccc(O)c(O)c1)Nc1ccc3ncccc3c12 (stereo unspecified)	Mcl1-Noxa inh 76.8
Fc1ccc(CNn2cnnc2SCc2ccc(F)cc2)cc1	none
OC(COc1ccccc1)Cn1c2ccccc2c2ccccc21 (stereo unspecified)	none
COc1cccc(-n2c(SCC(=O)OC(C)C)nnc2-c2cccnc2)c1	m-calpain inh 52
CCOC(=S)SCC(=O)Nc1ncc(C)s1	none (no result: Bim-Mcl-1)
O=C(COc1ccccc1-c1ccccc1)NNC(=O)NC1CCCCC1	none
C=CCN(CC=C)C(=O)Nc1cc(OC)ccc1OC	none (no result: Bim-Mcl-1)
Cc1ccc(CN2CCN(C(=O)c3ccncc3)CC2)cc1	none
CCCCC[C@H](O)/C=C/[C@@H]1[C@@H](C/C=C\CCCC(=O)OC)[C@@H](O)C[C@H]1O	14-3-3 Bad inh 90.9, Mcl1 Bid PPI 98.4
CC1CN(Cc2c(O)ccc3c2oc(=O)c2ccccc23)CC(C)O1 (stereo unspecified)	14-3-3 Bad inh 83, m-calpain inh 80 (no result: Bim-Mcl-1)
CCCCn1c(NCc2ccc3c(c2)OCO3)nc2ccccc21	Mcl1-Noxa inh 66.3
C/C(CC(=O)Nc1ccc(Cl)cc1Cl)=N\NC(=O)c1cnccn1	none (no result: Bim-Mcl-1)
O=C(/C=C/c1ccc(Cl)c([N+](=O)[O-])c1)Nc1ccc(N2CCCC2)cc1	Mcl1-Noxa inh 75
O=S(=O)(c1ccccc1)N1CCN(Cc2ccccc2C(F)(F)F)CC1	14-3-3 Bad inh 78.8, Mcl1 Bid PPI 82.8
Cc1ccc2[nH]c(=O)c(-c3nc4cc(C)ccn4c3NCc3ccco3)cc2c1	Mcl1-Noxa inh 59.8, Mcl1 Bid PPI 80.1
CCOc1ccc(NC(=O)NC(=O)N(C(C)C)S(C)(=O)=O)cc1	none
O=C(NCCc1ccccc1)c1ccc(=O)oc1	none
CCn1c(C)nc2cc(S(=O)(=O)C(F)(F)C(F)C(F)(F)F)ccc21 (stereo unspecified)	m-calpain inh 89.6
COc1cc(/C=N/NC(=O)C(=O)NCc2ccco2)cc(Cl)c1O	Mcl1-Noxa inh 62 (no result: Bim-Mcl-1)
O=C1NCCN1c1ccc(CN2CCN(C3CCCCC3)C(CCO)C2)cc1 (stereo unspecified)	p47phox inh 64.0
Cc1cc(C(=O)NC2CCCc3ccccc32)no1 (stereo unspecified)	Bim-Mcl-1 46
CCS(=O)(=O)N1CCC(C(=O)NCc2ccc(OC)cc2)CC1	none
Cc1ccc2nc(NC(=O)c3ccc4ncsc4c3)sc2c1	none
Cc1ccc(N(CC(O)CN2CCCCC2)S(=O)(=O)c2ccccc2[N+](=O)[O-])cc1 (stereo unspecified)	none
COc1ccc(Cl)cc1NC(=O)CN1C(=O)CC(C)S(=O)(=O)c2ccccc21 (stereo unspecified)	none

Bioassay records from PubChem.
